The structures appear in SMILES notation. In all, about 6,200 compounds went through this assay and about 2,900 (47%) were called active. The set was probably picked from earlier hits. This is one part of the list. A number with no mark means an inactive call. Rule as the data show it: active = inhibition above about 50%; inactive = the rest.

A short description of the test: Mycobacterium tuberculosis growth inhibition, primary screen (AID 1259343). The settings on record: inhibition: at 10 µM, stronger effect = higher value; outcome: 10 uM.
For orientation: inhibition means the change of the read-out against control, counted positive when it falls. Consider `Cc1nc(N)sc1N=Nc1ccc(Br)cc1`, for which the inhibition is 23.2%.

Regarding `O=c1[nH]c(=S)ccn1-c1nc(-c2ccccc2)sc1-c1ccccc1`, the inhibition was 21.2%.

Take `CC1(C)OCC(CN2C(=O)c3ccccc3NC2c2c[nH]c3cnc(OCc4ccccc4)cc23)O1` (stereo unspecified): the inhibition was 32.8%.

Take `CCc1ncc(CN2CCCC(C(=O)Nc3cccc(-c4ccc(F)cc4)c3)C2)cn1` (stereo unspecified): the inhibition is 77% (active).

With `CC(C)(C(=O)Nc1ccc(F)cc1)c1ccc2c(c1)OCCO2`, the inhibition is 57.4% (active).

As to `O=C(Nc1nc(C2CC2)cs1)c1cc2ccccc2cc1O`, the inhibition is 11.4%.

With `CCCOC(=O)c1ccc(NC(=O)c2cc(CCC)[nH]n2)cc1`, the inhibition was 65% (active).

With `COc1ccccc1OC(C)c1nc(Cc2cccc(C(F)(F)F)c2)no1` (stereo unspecified), the inhibition is 36.2%.

As for `CCC(Nc1ccccc1)c1nc(C2CCC2)no1` (stereo unspecified), the inhibition is 44.9%.

For the compound `C=C(C)CNC(=S)NN=C(C)c1ccc(Cl)s1`, the inhibition is 102% (active).

As for `CCc1nc(Nc2cccc(C(F)(F)F)c2)c2ccc(Cl)cc2n1`, the inhibition was 88.9% (active).

For the compound `N#Cc1ccc(NCCc2cccc(F)c2)cn1`, the inhibition was 36.5%.

With `CN(C)CCCNc1cc(C(C)(C)C)nc2c(-c3ccc(Cl)cc3)cnn12`, the inhibition was 36.7%.

On to `CC1CN(c2ccc(-c3nnc(Br)s3)cc2)CC(C)(C)O1` (stereo unspecified), for which the inhibition is 10.5%.

`CN1CC(=O)N(CCCC(=O)Nc2ccc(OCc3ccccc3)cc2)C1=O`: the inhibition was 93.5% (active).

In the case of `Cc1ccc(C(=O)OCc2cc(C)on2)c(O)c1`, the inhibition was -29.5%.

For `FC(F)(F)c1nc2n(n1)C(c1ccc(Cl)cc1)C1=C(N2)c2ccccc2OC1` (stereo unspecified), the inhibition result is “inactive”.

On to `O=C(Cc1cc(-c2ccc(F)cc2)on1)NCCC1=CCCCC1`, for which the inhibition is 36.7%.

Turning to `CCCCNC(=S)NN=Cc1ccc(C)s1`, the inhibition is 71% (active).

With `CCCCOC(=O)Nc1cc(C)c(Cl)cc1OC`, the inhibition is 45.3%.

For `O=c1cc(-c2ccc(F)cc2)[nH]n1-c1nc2ccccc2[nH]1`, the inhibition is 75.6% (active).

Regarding `O=C(Nc1cccc(-c2cccc(Cl)c2)c1)C1CCN(C2CCOCC2)CC1`, the inhibition was 88.7% (active).

Turning to `COc1ccc(C(=O)Nc2nc(-c3ccccc3)cs2)cc1`, the inhibition is 22.9%.

Take `O=C(Cc1ccsc1)N1CCN(Cc2cccc(-c3noc(-c4ccccc4)n3)c2)CC1`: the inhibition is 25.5%.

Turning to `Cn1c(=O)c([N+](=O)[O-])c(N2CCN(CCOc3ccc(Cl)cc3)CC2)c2ccccc21`, the inhibition was 38.3%.

Regarding `COc1ccc(CCC(=O)NNc2cccc(Cl)c2)cc1Br`, the inhibition is 98.9% (active).

With `Cc1ccn2c(=O)nc(SCc3ccc(Cl)cc3)nc2c1`, the inhibition is 77.5% (active).

For `CC1=C(C#N)C(C(F)(F)F)(C(F)(F)F)N=C(C2CCCCC2)N1`, the inhibition was 11.3%.

As to `CC(Nc1nccc(C(F)(F)F)n1)c1ccc(C#N)cc1` (stereo unspecified), the inhibition is 22.5%.

As to `c1ccc(-c2ccc(CCC3CCN(Cc4cccs4)CC3)cc2)cc1`, the inhibition was 43.2%.

For the compound `O=C(Cc1ccsc1)NCC12CC3CC(CC(C3)C1)C2`, the inhibition is 75.4% (active).

Consider `Brc1ccc2nc(NCc3ccccn3)nc(-c3ccccc3)c2c1`, for which the inhibition was 1.6%.

For the compound `CCc1cc(=O)[nH]c(-n2nc(C)cc2NC(=O)C(C)(C)Oc2ccc(Cl)cc2)n1`, the inhibition was -31%.

Consider `Fc1ccccc1-n1cc(-c2ccnc(NC3CCC3)n2)cn1`, for which the inhibition is 20.1%.

Take `Clc1ccc2nnc(-c3ccc(Br)cc3)n2n1`: the inhibition was 68.1% (active).

For the compound `CCOc1ccc(-n2c(C)cc(C(=O)COc3cccc(-n4cnnn4)c3)c2C)cc1`, the inhibition is 89.6% (active).

Regarding `CCOc1ccc(OCCOCCOc2ccccc2)cc1`, the inhibition was 92.7% (active).

As to `Oc1cccc(OCc2cccc(C(F)(F)F)c2)c1`, the inhibition was 89.2% (active).

As for `COc1ccc(Cl)cc1C(=O)Nc1cc(-c2cccs2)nn1-c1nc(C)cc(=O)[nH]1`, the inhibition was 96.4% (active).

As to `CS(=O)(=O)Nc1cc(Cl)ccc1Sc1ccc(F)cc1`, the inhibition was 76.2% (active).

Regarding `Cc1nc(-c2ccc(NC(=O)C3CCOCC3)cc2)co1`, the inhibition was 88.5% (active).

In the case of `O=[N+]([O-])c1cnc(Nc2ccccc2Cl)c([N+](=O)[O-])c1`, the inhibition is -16.6%.

On to `CCc1ccc(C(O)c2ncc(-c3ccc(C)cc3)[nH]2)cc1` (stereo unspecified), for which the inhibition was 1.21%.

As for `COc1cc(C(=O)N2CCOC(COc3ccc(C)cc3)C2)cc(Cl)n1` (stereo unspecified), the inhibition was 29.3%.

Turning to `CC(C)c1nc2c(c(=O)c3ccccc3n2C)c(=O)n1Cc1ccccc1`, the inhibition was -29.9%.

Regarding `Cc1nn(C)c(C)c1CCC(=O)Nc1ccc(C(C)(C)C#N)cc1`, the inhibition was 71% (active).

For `CCCc1cc(=O)[nH]c(-n2nc(C)cc2NC(=O)c2ccco2)n1`, the inhibition is 100% (active).

On to `Cn1nnnc1SCc1nc(-c2cccc(C(F)(F)F)c2)no1`, for which the inhibition is -6.38%.

On to `COc1cc(C(=O)Nc2cc(C)cc(C)c2)cc(Cl)c1O`, for which the inhibition is -11.6%.

Regarding `Cc1ccccc1C(c1ncccc1C)N(C)C(=O)C1CCN(CCCOc2ccc(F)cc2)CC1` (stereo unspecified), the inhibition was 60.1% (active).

Turning to `CN(C)c1cccc(C(=O)NCC2COc3ccccc3C2)c1` (stereo unspecified), the inhibition is 13.6%.

As to `O=C(CCc1nnc(Cc2ccc(-c3ccccc3)cc2)o1)NC1CCc2ccccc21` (stereo unspecified), the inhibition is 62% (active).

Turning to `OC(c1cccc(F)c1)c1ncc(-c2ccc(C(F)(F)F)cc2)[nH]1` (stereo unspecified), the inhibition was 19%.

Regarding `CCOC(=O)C(CC)Sc1nnc(NC(=O)c2ccc(Br)cc2)s1` (stereo unspecified), the inhibition is 91.5% (active).

Turning to `CCc1cc(=O)[nH]c(-n2nc(C)cc2NC(=O)c2cc(=O)c3ccccc3o2)n1`, the inhibition was 34.9%.

As for `C=C(NC(=O)C(=C)NC(=O)c1csc(C2=NC3c4csc(n4)C4NC(=O)c5csc(n5)C(C(C)(O)C(C)O)NC(=O)C5CSC(=N5)C(=CC)NC(=O)C(C(C)O)NC(=O)c5csc(n5)C3(CC2)NC(=O)C(C)NC(=O)C(=C)NC(=O)C(C)NC(=O)C(C(C)CC)NC2C=Cc3c(C(C)O)cc(nc3C2O)C(=O)OC4C)n1)C(N)=O` (stereo unspecified), the inhibition is 95.4% (active).

Consider `Cc1nc(-n2nc(-c3ccco3)cc2NC(=O)COc2ccc(F)cc2)[nH]c(=O)c1C`, for which the inhibition is 100% (active).

On to `O=C1NC(=S)SC1=Cc1cc(O)c(O)c(Cl)c1`, for which the inhibition was 88.3% (active).

`Cn1c2ccccc2n2c3ncccc3c(=O)c(C#N)c12`: the inhibition was 41.8%.

For the compound `CC(=O)Nc1nc(COc2ccc(Cl)cc2Br)cs1`, the inhibition was 41.2%.

Regarding `CCCc1ccc(S(=O)(=O)Nc2ccc(F)cc2C(=O)O)cc1`, the inhibition is -3.59%.

As to `COc1cccc(C(=O)Nc2cc(C)nn2-c2nc(C)c(C)c(=O)[nH]2)c1OC`, the inhibition is 7.56%.

As for `CN(Cc1cccc(-n2cccn2)c1)Cc1nc(Cc2ccccc2Cl)no1`, the inhibition result is “inactive”.

Consider `O=C(NCCc1ccc(Br)s1)C1CCC1`, for which the inhibition is -26.3%.

Take `O=C(Cc1cc(-c2cc3ccccc3o2)on1)NCc1cccs1`: the inhibition was 28.1%.

For `CSc1ccc(-c2nc(CN3CCN(c4cnccn4)CC3)c(C)o2)cc1`, the inhibition entry is “inactive”.

As for `CS(=O)(=O)Nc1ccc([N+](=O)[O-])cc1Oc1ccccc1`, the inhibition was 24.9%.

Take `OC(c1ccc(Cl)c(Cl)c1)c1ncc(-c2cccc(F)c2)[nH]1` (stereo unspecified): the inhibition is 23.7%.

For the compound `COC(=O)c1ccc(N2CN=C(c3ccc(C)cc3)NC2=S)cc1`, the inhibition is 87.5% (active).

Take `COc1ccc(Cc2nc(-c3ccc(Br)cc3)no2)cc1`: the inhibition was -10.8%.

As for `CN[C@@H]1C[C@@H](c2ccc(Cl)c(Cl)c2)c2ccccc21`, the inhibition is 48%.

Regarding `Clc1ccc(C=NOCc2nnc(-c3ccccc3Br)o2)cc1Cl`, the inhibition is 50.2% (active).

Take `Cc1ccc(-c2nnc(SCC(=O)N3CCC(C)CC3)o2)cc1`: the inhibition was -35.9%.

For `O=[N+]([O-])c1cc(NC(=S)NC2CCCCC2)ccc1Cl`, the inhibition was 99.3% (active).

In the case of `Cc1cc(C)cc(NC(=O)CSc2nccn(-c3ccc(F)cc3)c2=O)c1`, the inhibition was 48.7%.

Take `Cc1coc2c1C(=O)C(=O)c1c-2ccc2c1CCCC2(C)C`: the inhibition was 58.8% (active).

In the case of `CN(C)CCCNc1cc(C(C)(C)C)nc2c(-c3ccccc3)cnn12`, the inhibition was 74% (active).

`N#CC(C(=O)COc1cc(F)ccc1F)c1nc2ccccc2s1` (stereo unspecified): the inhibition was 91.5% (active).

As for `COC(=O)c1sccc1NS(=O)(=O)c1cc(Cl)cc(Cl)c1`, the inhibition was 7.22%.

Regarding `O=C(O)CCCSc1ncnc2sc3c(c12)CCCC3`, the inhibition was 51% (active).

Take `O=C1CCCC2=C1C(c1ccncc1)NC(=O)N2Cc1ccccc1` (stereo unspecified): the inhibition is 85.2% (active).

With `COC(=O)c1ccccc1NC(=O)c1cc(-c2cccs2)n(C2CCS(=O)(=O)C2)n1` (stereo unspecified), the inhibition was 42.9%.

For `CC(NC(=O)NC(=O)N(C1CCCCC1)S(C)(=O)=O)C1CC2CCC1C2` (stereo unspecified), the inhibition was 79.8% (active).

In the case of `COc1ccc(Cl)cc1C(=O)Nc1cc(C)nn1-c1nc(C)c(C)c(=O)[nH]1`, the inhibition was 100% (active).

On to `CS(=O)c1ccccc1C(=O)OCc1c(Cl)cccc1Cl` (stereo unspecified), for which the inhibition is 30.8%.

Consider `CC(C)c1nc(CN(C)Cc2ccc3ccccc3n2)cs1`, for which the inhibition was 2.62%.

For the compound `O=S(=O)(NC1CCCCCCC1)c1ccccc1F`, the inhibition is 29.7%.

Consider `CC(C)c1ccc(Nc2cc3c(cn2)cc(-c2cccnc2)n3C)cc1`, for which the inhibition was 47.9%.

In the case of `CCOc1ccc(OCCCOc2cccc(C)c2C)cc1`, the inhibition is 73.5% (active).

For `CN(Cc1ccoc1)C(=O)c1cn(CC2CCCCC2)nn1`, the inhibition is 26.8%.

`Cn1c(=NN=C2CCCc3ccccc32)sc2ccccc21`: the inhibition was 85.9% (active).

In the case of `Cc1c2cnnc(Sc3ccc(Cl)cc3)c2c(C)n1C`, the inhibition is 64% (active).

In the case of `O=C(O)c1sc2cc(Cl)cc(Cl)c2c1Cl`, the inhibition was 92.8% (active).

As for `CC(C)Oc1ccc(NC(=O)Cc2cccs2)cc1Cl`, the inhibition was 38%.

For the compound `CCC(=O)N(Cc1ccco1)Cc1cc(NC(=O)c2ccccc2Cl)ccc1N(C)C1CCN(C)CC1`, the inhibition is 39.1%.

Regarding `FC(F)Oc1ccc(NC(=S)Nc2ccc3c(c2)OCCO3)cc1`, the inhibition was 85.3% (active).

On to `Cc1c(Cl)c(=O)oc2cc(O)ccc12`, for which the inhibition is -23%.

In the case of `COc1cccc(-c2ccccc2NC(=O)C2CCN(Cc3ccc(OC)c(C)c3)CC2)c1`, the inhibition is 92% (active).

Turning to `CCCc1ncc(CN2CCC(C(=O)Nc3cccc(-c4cccc(F)c4)c3)CC2)cn1`, the inhibition result is “inactive”.

As to `Cc1ccccc1C1c2ccsc2CCN1C(C)C(=O)N1CCCN(S(=O)(=O)c2ccc(C(C)(C)C)cc2)CC1` (stereo unspecified), the inhibition was 77.4% (active).

As for `COc1ccc(/C=N\n2c(-c3ccc(Cl)cc3)csc2=N)cc1`, the inhibition was 38.1%.
